TR-FRET ratio data for 63 molecules are collected here from PubChem BioAssay AID1048 (The Scripps Research Institute Molecular Screening Center, 2008).

About 390 (0.39%) of roughly 99,000 compounds were called active. The sample as a whole holds a higher share of actives than the screen did. Values without a mark were called inactive. Rule as the data show it: active = TR-FRET ratio above about 2000; inactive = the rest.

This test in a line: TR-FRET detection interference compounds, artefact control for PPARgamma SRC-3 recruitment agonists, biochemical, TR-FRET ratio (AID 1048). The following applies: TR-FRET artefact counter-screen, PPARgamma/SRC-3 format; at 8 µM; stronger effect = higher value. A general note: Time-resolved FRET reads energy transfer from a long-lived donor to a nearby acceptor.
Take `O=C(Nc1ccc2ccccc2c1)/C(=C\c1ccc2c(c1)OCO2)NC(=O)c1ccco1`: the TR-FRET ratio is 1560.

As to `O=C(Nc1ccccc1C(=O)N1CCOCC1)c1ccc(Cl)cc1`, the TR-FRET ratio was 1680.

With `Cc1ccc(C(=O)N/C(=C/c2cccs2)C(=O)NCC2CCCO2)cc1` (stereo not drawn), the TR-FRET ratio was 1510.

As for `CC1=CC=CN2C1=NC(=O)CC2(C)C(=O)N(CC(=O)NC1CCCC1)c1ccccc1C` (stereo not drawn), the TR-FRET ratio was 1450.

Consider `CCN(CC)c1ccc(C(=O)N/N=C/c2ccc(N3CCOCC3)cc2)cc1`, for which the TR-FRET ratio is 1580.

`Cn1cnnc1Sc1ccc(CN2CCN(C3CCCC3)C(CCO)C2)o1` (stereo not drawn): the TR-FRET ratio was 1420.

As to `CN(CCc1cnn(C)c1)Cc1cn(C)nc1-c1ccccc1F`, the TR-FRET ratio is 1360.

For `CCOC(=O)c1c(C)n(C)c2ccc(OC)c(NS(=O)(=O)CC)c12`, the TR-FRET ratio is 1490.

Take `COc1ccc2c(CC(=O)OCC(=O)Nc3ccccc3[N+](=O)[O-])coc2c1`: the TR-FRET ratio is 1720.

Turning to `Cc1csc(CN(C)C(=O)CC2C(=O)NCCN2CC(C)(C)C)n1` (stereo not drawn), the TR-FRET ratio was 1590.

With `COC(=O)c1ccc(/C=N/OCC(=O)Nc2cc(F)ccc2F)cc1`, the TR-FRET ratio is 1390.

As for `O=C(CC1SC(=Nc2ccccc2F)N(CCN2CCOCC2)C1=O)Nc1ccc(F)cc1F` (stereo not drawn), the TR-FRET ratio was 1720.

`O=S1(=O)CC/C(=N\Nc2ccc(F)cc2)c2ccsc21`: the TR-FRET ratio was 1680.

Consider `N/C(Cc1ccc([N+](=O)[O-])cc1)=N\OC(=O)C1CCCCC1`, for which the TR-FRET ratio was 1640.

Consider `CC(C)(C)NC(=O)c1ccc(Cn2cc(C(F)(F)F)ccc2=O)cc1`, for which the TR-FRET ratio is 1730.

For the molecule `COn1c(-c2ccc(Cl)cc2Cl)nc2ncccc21`, the TR-FRET ratio is 1970.

For `Fc1ccc(COc2cccc(-c3n[nH]c(=S)o3)c2)cc1`, the TR-FRET ratio was 2970 (active).

Turning to `Cc1ccc(NC(=O)NNC(=O)c2sccc2-n2cccc2)cc1`, the TR-FRET ratio is 1310.

On to `CC(C)(C)c1ccc(NC(=O)COC(=O)CCc2nc3ccccc3c(=O)[nH]2)cc1`, for which the TR-FRET ratio is 1560.

`O=C1CCCC(O)=C1N=Nc1ccc2ncsc2c1`: the TR-FRET ratio was 1660.

On to `CC(=O)Nc1ccccc1OC(C)C(=O)N1CCC(C)CC1` (stereo not drawn), for which the TR-FRET ratio was 1390.

On to `COc1ccc(CCNC(=O)COC(=O)C2CCCCC2)cc1`, for which the TR-FRET ratio was 1330.

Take `CCOc1ccc(CCNC(=O)CSc2cc(=O)n(C)c3ccc(Cl)cc23)cc1OCC`: the TR-FRET ratio is 1800.

Turning to `Cc1cccc(OCc2ccc(C(=O)Nc3ccc(F)cc3)cc2)c1`, the TR-FRET ratio was 1440.

With `CCN(C(=O)COC(=O)c1cc(NS(=O)(=O)c2ccc(Cl)c([N+](=O)[O-])c2)ccc1O)C1CCCCC1`, the TR-FRET ratio was 1460.

For the molecule `C/C(=N\Nc1ncc(Cl)cc1Cl)c1cccs1`, the TR-FRET ratio was 1400.

Consider `CCOP(=O)(OCC)C(Nc1ccc([N+](=O)[O-])cc1)c1ccc(Cl)cc1` (stereo not drawn), for which the TR-FRET ratio was 1560.

Turning to `Cc1ccc2c(c1)C1CN(C)CCC1N2C(=S)Nc1ccc(Cl)cc1Cl` (stereo not drawn), the TR-FRET ratio was 1610.

Turning to `CCN(C(=O)COC(=O)/C=C/c1nc2ccccc2s1)C1CCS(=O)(=O)C1` (stereo not drawn), the TR-FRET ratio is 1560.

Turning to `COc1ccc(C)cc1NC(=O)Nc1ccccc1SC`, the TR-FRET ratio is 1480.

Regarding `O=C(COC(=O)c1c2c(nc3ccccc13)/C(=C\c1cccs1)CCC2)Nc1ccccc1Cl`, the TR-FRET ratio was 1790.

With `Cc1c(C(N)=O)sc2ncn(CCOc3ccccc3)c(=O)c12`, the TR-FRET ratio was 1550.

Take `O=C(CCN1CCCCC1)N=Nc1c(O)[nH]c2ccccc12`: the TR-FRET ratio is 1900.

With `O=C(Nc1cccc(Cl)c1)c1cc([N+](=O)[O-])ccc1N1CCN(CCO)CC1`, the TR-FRET ratio was 1540.

In the case of `COc1ccc(C(=O)CSc2nnc(-c3ccco3)o2)cc1`, the TR-FRET ratio was 1800.

On to `CC(=O)Nc1ccc(Nc2nc3c(S(=O)(=O)c4ccc(C)c(C)c4)nnn3c3ccccc23)cc1`, for which the TR-FRET ratio is 1560.

As for `O=[N+]([O-])c1ccccc1SNc1ccccn1`, the TR-FRET ratio was 1510.

As to `COc1cccc(CNC(=O)CCN2C(=S)NC(C)(C)CC2C)c1` (stereo not drawn), the TR-FRET ratio is 1480.

For the molecule `COc1cc(C(=O)Nc2cc(C(F)(F)F)ccc2N2CCOCC2)ccc1O`, the TR-FRET ratio was 1560.

As for `CC(NC(=O)COC(=O)c1ccc(Cl)cc1O)c1ccc(F)cc1` (stereo not drawn), the TR-FRET ratio was 1480.

For `Cc1cccc2nc(CSc3nc4[nH]ncc4c(=O)n3-c3cccc(Cl)c3)cc(=O)n12`, the TR-FRET ratio was 1540.

On to `COc1cccc(OC)c1C(=O)NC(=S)Nc1ccc(N2CCOCC2)c(Cl)c1`, for which the TR-FRET ratio is 1350.

Turning to `CCOC(=O)C1(CCOc2ccccc2)CCN(C(=O)c2cncs2)CC1`, the TR-FRET ratio was 1510.

As for `O=C(CCc1ccccc1)Nc1ccc(NC(=O)C2CCCCC2)nc1`, the TR-FRET ratio is 1430.

Take `CN1/C(=C\C(=O)c2cccnc2Cl)C(C)(C)c2ccccc21`: the TR-FRET ratio is 1630.

For `O=C(CCc1ccccc1)Nc1nn[nH]n1`, the TR-FRET ratio is 1720.

In the case of `COc1ccc(OC)c(C(=O)c2ccc(C(=O)N3CCN(Cc4csc(C)n4)CC3)cc2)c1`, the TR-FRET ratio is 1600.

Turning to `Cc1ccc(S(=O)(=O)N(C)c2ccc(OCC(=O)NC3=NCCS3)cc2)cc1`, the TR-FRET ratio was 1460.

On to `O=C(NCCOc1ccccc1F)Nc1ccc(Br)cc1`, for which the TR-FRET ratio is 1530.

Take `S=c1[nH]nc(COc2ccccc2)n1-c1ccccc1`: the TR-FRET ratio is 1490.

As for `O=C(O)Cc1sc(-c2ccccc2)nc1-c1cccs1`, the TR-FRET ratio was 2530 (active).

On to `CN(C)c1nc(-c2cccnc2)nc(-c2ccc(Cl)cc2)c1C#N`, for which the TR-FRET ratio was 1720.

Regarding `C=CCn1nc(-c2ccccc2)c2c(C)onc2c1=O`, the TR-FRET ratio is 1650.

Consider `Cc1cccc(Nc2nc3c(S(=O)(=O)c4ccccc4)nnn3c3ccccc23)c1C`, for which the TR-FRET ratio was 1540.

On to `COc1ccc(CC(NC(C)=O)C(=O)NC2CCN(C(=O)C3CC3)CC2)cc1OC` (stereo not drawn), for which the TR-FRET ratio was 1430.

On to `COc1ccc(/C=N/NC(=O)c2ccccc2)cc1OS(=O)(=O)c1ccccc1`, for which the TR-FRET ratio is 1630.

Turning to `CCc1ccc(NC(=O)CC2C(=O)NCCN2C(=S)Nc2ccccc2)cc1` (stereo not drawn), the TR-FRET ratio was 1500.

In the case of `CCCCOc1ccc(N(CC(=O)NC(C)C)C(=O)CCC(=O)Nc2ccccn2)cc1`, the TR-FRET ratio was 1760.

For `CCOC(=O)C1C(c2ccc(Cl)cc2)NC(=S)NC1(O)C(F)(F)F` (stereo not drawn), the TR-FRET ratio is 1580.

For `CC1Cc2ccccc2N1C(=O)CSc1nnc(C2CC2)n1C` (stereo not drawn), the TR-FRET ratio is 1630.

Regarding `CCN(CC)CC(=O)Nc1sc2c(c1C(=O)c1ccccc1C)CCC2`, the TR-FRET ratio was 1510.

For `COc1ccc(NS(=O)(=O)c2cc(NC(=O)C3CCCCC3)ccc2N2CCOCC2)cc1`, the TR-FRET ratio is 1510.

With `Cc1ccc(C(=O)NCC(=O)O)s1`, the TR-FRET ratio was 1560.
